Test results published in the supplement of paper PMC10849652.
Of roughly 8,800 targets only a part is listed; those with a hit were picked by preference. About 0.5% of all pairs of compound and target were hits.

Assays:
Experiment in all cases: log2 fold change, soluble protein after heating vs DMSO (PISA); higher = thermal stabilisation; K562 lysate, 10 uM; active = over 0.2 and 3.5 SD of the protein, either way, in both replicates (recomputed)
alvocidib = compound: CN1CC[C@H](c2c(O)cc(O)c3c(=O)cc(-c4ccccc4Cl)oc23)[C@H](O)C1 [alvocidib]
Summary of the method: (§1)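 Soluble protein was defined as the supernatant remaining after 21,000xg for 90 min, following pooling of heated aliquots and adjustment to 0.5% NP-40 at 4°C. Before that, crude K562 extract at 1 mg/mL protein in PBS pH 7.4 with 1 mM MgCl2 was treated with 10 μM compound for 30 min and heated for 3 min across 48°C-58°C. Quantification used TMTpro 16plex LC-MS/MS with channel sums equalised, and values are log-two fold changes in thermal stability relative to solvent controls from duplicates.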

Tubastatin A = compound: CN1CCc2c(c3ccccc3n2Cc2ccc(C(=O)NO)cc2)C1 [Tubastatin A]
Summary of the method: as §1

[1] = compound: CNC(=O)C1=CC=CC=C1NC2=NC(=NC=C2Cl)NC3=C(C=C(C=C3)N4CCOCC4)OC
Summary of the method: as §1

defactinib = compound: CNC(=O)c1ccc(Nc2ncc(C(F)(F)F)c(NCc3nccnc3N(C)S(C)(=O)=O)n2)cc1 [defactinib]
Summary of the method: as §1

[2] = compound: CNc1nc(-c2ccc3c(N)n[nH]c3c2)cc(N2C[C@@H](C(=O)NC3CCCCC3)CC[C@H]2C)n1
Summary of the method: as §1

encorafenib = compound: COC(=O)N[C@@H](C)CNc1nccc(-c2cn(C(C)C)nc2-c2cc(Cl)cc(NS(C)(=O)=O)c2F)n1 [encorafenib]
Summary of the method: as §1

[3] = compound: COC(=O)[C@H](CCSC)NC(=O)C1=C(C=C(C=C1)NC[C@H](CS)N)C2=CC=CC=C2
Summary of the method: as §1

alisertib = compound: COc1cc(Nc2ncc3c(n2)-c2ccc(Cl)cc2C(c2c(F)cccc2OC)=NC3)ccc1C(=O)O [alisertib]
Summary of the method: as §1

[4] = compound: COc1cc2nc(-c3cc(F)ccc3O)nc(N[C@@H]3CNC[C@H]3C(C)(C)O)c2cc1OC
Summary of the method: as §1

gefitinib = compound: COc1cc2ncnc(Nc3ccc(F)c(Cl)c3)c2cc1OCCCN1CCOCC1 [gefitinib]
Summary of the method: as §1

lapatinib = compound: CS(=O)(=O)CCNCc1ccc(-c2ccc3ncnc(Nc4ccc(OCc5cccc(F)c5)c(Cl)c4)c3c2)o1 [lapatinib]
Summary of the method: as §1

pictilisib = compound: CS(=O)(=O)N1CCN(Cc2cc3nc(-c4cccc5[nH]ncc45)nc(N4CCOCC4)c3s2)CC1 [pictilisib]
Summary of the method: as §1

crizotinib = compound: C[C@@H](Oc1cc(-c2cnn(C3CCNCC3)c2)cnc1N)c1c(Cl)ccc(F)c1Cl [crizotinib]
Summary of the method: as §1

[5] = compound: C[C@H](C1=CC=C(C=C1)C(=O)NC2=C3C=CNC3=NC=C2)N
Summary of the method: as §1

duvelisib = compound: C[C@H](Nc1ncnc2nc[nH]c12)c1cc2cccc(Cl)c2c(=O)n1-c1ccccc1 [duvelisib]
Summary of the method: as §1

gandotinib = compound: Cc1cc(Nc2cc(CN3CCOCC3)c3nc(C)c(Cc4ccc(Cl)cc4F)n3n2)n[nH]1 [gandotinib]
Summary of the method: as §1

tozasertib = compound: Cc1cc(Nc2cc(N3CCN(C)CC3)nc(Sc3ccc(NC(=O)C4CC4)cc3)n2)n[nH]1 [tozasertib]
Summary of the method: as §1

doramapimod = compound: Cc1ccc(-n2nc(C(C)(C)C)cc2NC(=O)Nc2ccc(OCCN3CCOCC3)c3ccccc23)cc1 [doramapimod]
Summary of the method: as §1

bafetinib = compound: Cc1ccc(NC(=O)c2ccc(CN3CC[C@H](N(C)C)C3)c(C(F)(F)F)c2)cc1Nc1nccc(-c2cncnc2)n1 [bafetinib]
Summary of the method: as §1

[6] = compound: Cc1cccc(CC(=O)N2CCc3c2ccc(-c2cn(C)c4ncnc(N)c24)c3F)n1
Summary of the method: as §1

UniProt Q99729, sequence (Q99729 whole entry, looked up): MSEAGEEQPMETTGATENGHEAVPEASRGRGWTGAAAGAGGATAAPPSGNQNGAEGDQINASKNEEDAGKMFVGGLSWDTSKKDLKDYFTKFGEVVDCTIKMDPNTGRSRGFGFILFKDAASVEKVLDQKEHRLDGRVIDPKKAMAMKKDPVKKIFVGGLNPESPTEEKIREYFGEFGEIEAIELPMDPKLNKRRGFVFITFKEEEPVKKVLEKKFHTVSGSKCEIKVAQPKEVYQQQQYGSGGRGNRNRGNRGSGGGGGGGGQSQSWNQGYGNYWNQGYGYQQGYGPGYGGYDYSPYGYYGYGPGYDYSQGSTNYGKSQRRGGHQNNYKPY
UniProt P20839, sequence (P20839 whole entry, looked up): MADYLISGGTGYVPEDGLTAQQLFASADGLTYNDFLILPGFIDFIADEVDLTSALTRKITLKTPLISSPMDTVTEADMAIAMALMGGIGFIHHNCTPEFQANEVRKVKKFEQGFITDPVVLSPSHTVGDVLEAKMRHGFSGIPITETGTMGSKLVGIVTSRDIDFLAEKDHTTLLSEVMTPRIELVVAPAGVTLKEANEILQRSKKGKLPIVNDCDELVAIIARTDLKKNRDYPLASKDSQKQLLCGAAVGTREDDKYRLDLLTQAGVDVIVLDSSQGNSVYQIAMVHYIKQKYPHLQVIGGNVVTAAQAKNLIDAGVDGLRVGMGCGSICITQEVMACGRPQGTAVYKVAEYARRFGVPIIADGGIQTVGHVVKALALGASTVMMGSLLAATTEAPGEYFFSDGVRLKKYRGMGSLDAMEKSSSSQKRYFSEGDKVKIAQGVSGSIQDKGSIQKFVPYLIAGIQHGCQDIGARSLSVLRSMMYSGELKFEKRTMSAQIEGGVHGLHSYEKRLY
UniProt P19367, sequence (P19367 whole entry, looked up): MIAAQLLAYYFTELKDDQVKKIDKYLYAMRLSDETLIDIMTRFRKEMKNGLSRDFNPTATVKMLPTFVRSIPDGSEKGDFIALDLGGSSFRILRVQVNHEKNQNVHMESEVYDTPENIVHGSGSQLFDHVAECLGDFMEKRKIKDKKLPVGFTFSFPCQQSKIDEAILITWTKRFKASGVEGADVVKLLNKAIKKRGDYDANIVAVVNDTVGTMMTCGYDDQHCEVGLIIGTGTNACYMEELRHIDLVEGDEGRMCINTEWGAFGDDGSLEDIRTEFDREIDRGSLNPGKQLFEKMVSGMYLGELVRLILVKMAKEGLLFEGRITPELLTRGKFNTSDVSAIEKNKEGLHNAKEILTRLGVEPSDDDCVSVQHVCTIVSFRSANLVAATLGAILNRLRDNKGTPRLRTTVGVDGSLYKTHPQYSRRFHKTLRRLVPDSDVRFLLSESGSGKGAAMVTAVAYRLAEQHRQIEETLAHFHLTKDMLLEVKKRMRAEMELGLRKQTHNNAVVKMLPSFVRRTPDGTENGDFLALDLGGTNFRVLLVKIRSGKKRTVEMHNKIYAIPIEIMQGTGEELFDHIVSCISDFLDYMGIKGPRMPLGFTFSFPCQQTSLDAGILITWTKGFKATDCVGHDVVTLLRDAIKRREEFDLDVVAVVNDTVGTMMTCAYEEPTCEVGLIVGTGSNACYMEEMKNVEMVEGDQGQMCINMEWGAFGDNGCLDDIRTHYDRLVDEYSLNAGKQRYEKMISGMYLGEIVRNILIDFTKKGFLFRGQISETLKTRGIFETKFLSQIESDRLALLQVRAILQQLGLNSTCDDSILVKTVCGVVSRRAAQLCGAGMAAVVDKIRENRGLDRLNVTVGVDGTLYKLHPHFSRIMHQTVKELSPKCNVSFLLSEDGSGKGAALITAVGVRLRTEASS
UniProt Q7Z4H7, sequence (Q7Z4H7 whole entry, looked up): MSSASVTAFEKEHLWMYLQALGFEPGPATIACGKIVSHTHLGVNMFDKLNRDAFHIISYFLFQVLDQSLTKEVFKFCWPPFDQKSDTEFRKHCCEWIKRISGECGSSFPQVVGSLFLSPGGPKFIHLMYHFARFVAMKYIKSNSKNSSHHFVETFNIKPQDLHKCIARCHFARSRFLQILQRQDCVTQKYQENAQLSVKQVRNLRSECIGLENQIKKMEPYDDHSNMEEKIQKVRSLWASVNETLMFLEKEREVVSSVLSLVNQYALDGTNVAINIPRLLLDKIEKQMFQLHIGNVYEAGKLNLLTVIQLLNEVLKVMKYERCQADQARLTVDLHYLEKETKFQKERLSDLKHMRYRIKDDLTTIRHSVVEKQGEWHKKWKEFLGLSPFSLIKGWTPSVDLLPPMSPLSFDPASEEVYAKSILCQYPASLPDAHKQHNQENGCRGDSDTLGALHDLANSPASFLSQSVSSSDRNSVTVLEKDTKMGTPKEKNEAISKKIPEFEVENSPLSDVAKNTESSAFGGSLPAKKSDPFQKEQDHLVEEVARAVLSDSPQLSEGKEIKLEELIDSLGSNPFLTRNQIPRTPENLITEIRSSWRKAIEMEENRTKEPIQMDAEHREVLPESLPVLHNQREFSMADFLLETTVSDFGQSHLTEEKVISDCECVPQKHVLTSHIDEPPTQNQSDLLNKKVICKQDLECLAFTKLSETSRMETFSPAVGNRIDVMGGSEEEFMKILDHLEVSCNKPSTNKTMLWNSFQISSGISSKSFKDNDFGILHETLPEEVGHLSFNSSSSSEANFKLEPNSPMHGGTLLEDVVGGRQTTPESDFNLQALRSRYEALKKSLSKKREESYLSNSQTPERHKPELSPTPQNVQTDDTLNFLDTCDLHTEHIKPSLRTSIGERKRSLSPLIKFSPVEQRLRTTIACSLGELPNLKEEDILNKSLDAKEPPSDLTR
UniProt Q9Y5Q9, sequence (Q9Y5Q9 whole entry, looked up): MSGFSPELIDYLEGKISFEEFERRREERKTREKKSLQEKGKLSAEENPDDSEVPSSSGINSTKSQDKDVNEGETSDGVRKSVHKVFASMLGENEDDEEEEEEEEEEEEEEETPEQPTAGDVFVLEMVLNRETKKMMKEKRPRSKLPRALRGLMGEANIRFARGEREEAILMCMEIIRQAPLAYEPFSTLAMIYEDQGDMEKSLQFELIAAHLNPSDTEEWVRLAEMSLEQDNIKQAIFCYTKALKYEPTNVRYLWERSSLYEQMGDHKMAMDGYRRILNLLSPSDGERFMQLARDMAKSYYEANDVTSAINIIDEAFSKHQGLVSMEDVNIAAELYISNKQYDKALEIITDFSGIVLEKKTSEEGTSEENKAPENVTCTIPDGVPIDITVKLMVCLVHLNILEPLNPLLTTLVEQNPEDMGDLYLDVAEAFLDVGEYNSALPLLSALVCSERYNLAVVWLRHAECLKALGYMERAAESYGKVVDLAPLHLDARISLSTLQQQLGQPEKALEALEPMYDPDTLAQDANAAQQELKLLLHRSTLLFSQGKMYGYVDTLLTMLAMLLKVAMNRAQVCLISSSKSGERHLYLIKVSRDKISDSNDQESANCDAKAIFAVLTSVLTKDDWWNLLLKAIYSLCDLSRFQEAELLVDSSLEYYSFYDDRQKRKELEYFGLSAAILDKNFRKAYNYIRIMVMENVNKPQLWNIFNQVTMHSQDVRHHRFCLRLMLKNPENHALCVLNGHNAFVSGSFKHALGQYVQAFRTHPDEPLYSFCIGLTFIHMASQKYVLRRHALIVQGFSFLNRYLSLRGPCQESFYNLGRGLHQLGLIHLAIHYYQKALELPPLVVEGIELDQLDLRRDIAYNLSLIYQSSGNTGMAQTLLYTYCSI
UniProt Q16836, sequence (Q16836 whole entry, looked up): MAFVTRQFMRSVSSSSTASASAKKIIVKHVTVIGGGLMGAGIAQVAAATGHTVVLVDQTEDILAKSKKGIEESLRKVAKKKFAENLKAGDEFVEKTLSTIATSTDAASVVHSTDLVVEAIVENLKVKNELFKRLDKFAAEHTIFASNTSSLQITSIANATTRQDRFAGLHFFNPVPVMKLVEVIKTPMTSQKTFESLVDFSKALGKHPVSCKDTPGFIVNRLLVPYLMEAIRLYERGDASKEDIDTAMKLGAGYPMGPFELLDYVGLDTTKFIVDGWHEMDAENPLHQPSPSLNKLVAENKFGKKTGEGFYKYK
UniProt Q8IY47, sequence (Q8IY47 whole entry, looked up): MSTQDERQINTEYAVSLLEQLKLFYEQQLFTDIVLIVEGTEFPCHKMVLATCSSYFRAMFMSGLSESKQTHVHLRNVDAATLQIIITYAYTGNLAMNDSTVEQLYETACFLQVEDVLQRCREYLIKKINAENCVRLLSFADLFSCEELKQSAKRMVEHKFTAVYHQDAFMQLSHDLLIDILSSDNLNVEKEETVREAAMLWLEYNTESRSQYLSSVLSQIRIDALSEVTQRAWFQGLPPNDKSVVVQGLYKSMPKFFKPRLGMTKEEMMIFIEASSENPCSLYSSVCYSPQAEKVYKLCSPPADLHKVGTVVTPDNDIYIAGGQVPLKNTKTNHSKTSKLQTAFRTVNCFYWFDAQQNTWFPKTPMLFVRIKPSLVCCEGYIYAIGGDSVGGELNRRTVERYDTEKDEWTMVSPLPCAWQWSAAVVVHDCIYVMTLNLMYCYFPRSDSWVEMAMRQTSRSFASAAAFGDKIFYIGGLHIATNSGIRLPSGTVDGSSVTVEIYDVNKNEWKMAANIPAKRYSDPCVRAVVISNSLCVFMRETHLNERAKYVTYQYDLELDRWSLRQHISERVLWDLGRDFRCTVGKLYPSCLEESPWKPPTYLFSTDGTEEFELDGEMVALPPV
UniProt Q13418, sequence (Q13418 whole entry, looked up): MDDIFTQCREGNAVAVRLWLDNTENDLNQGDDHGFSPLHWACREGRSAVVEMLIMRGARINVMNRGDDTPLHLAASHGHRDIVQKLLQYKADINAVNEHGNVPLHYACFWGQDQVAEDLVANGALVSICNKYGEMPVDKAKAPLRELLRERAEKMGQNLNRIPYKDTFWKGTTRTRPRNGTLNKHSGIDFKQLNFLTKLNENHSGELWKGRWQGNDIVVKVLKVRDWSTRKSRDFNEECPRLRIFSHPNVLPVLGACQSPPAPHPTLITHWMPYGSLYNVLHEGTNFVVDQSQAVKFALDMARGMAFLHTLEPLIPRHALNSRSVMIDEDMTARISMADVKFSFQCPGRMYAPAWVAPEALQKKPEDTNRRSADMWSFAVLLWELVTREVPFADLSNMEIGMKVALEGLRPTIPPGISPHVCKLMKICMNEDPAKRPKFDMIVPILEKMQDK

Target	log2 fold change (alvocidib)	log2 fold change (Tubastatin A)	log2 fold change [1]	log2 fold change (defactinib)	log2 fold change [2]	log2 fold change (encorafenib)	log2 fold change [3]	log2 fold change (alisertib)	log2 fold change [4]	log2 fold change (gefitinib)	log2 fold change (lapatinib)	log2 fold change (pictilisib)	log2 fold change (crizotinib)	log2 fold change [5]	log2 fold change (duvelisib)	log2 fold change (gandotinib)	log2 fold change (tozasertib)	log2 fold change (doramapimod)	log2 fold change (bafetinib)	log2 fold change [6]
GSE1 (UniProt Q14687)	-0.032 (inactive)	-0.155 (inactive)	0.014 (inactive)	-0.006 (inactive)	-0.001 (inactive)	0.017 (inactive)	0.05 (inactive)	-0.017 (inactive)	0.027 (inactive)	0.013 (inactive)	0.006 (inactive)	-0.032 (inactive)	-0.014 (inactive)	-0.073 (inactive)	-0.015 (inactive)	0.011 (inactive)	0.008 (inactive)	-0.019 (inactive)	-0.006 (inactive)	0.051 (inactive)
IMMT (UniProt C9J406)	-0.027 (inactive)	-0.076 (inactive)	-0.162 (inactive)	0.075 (inactive)	0.008 (inactive)	-0.085 (inactive)	-0.166 (inactive)	-0.031 (inactive)	-0.073 (inactive)	-0.052 (inactive)	0.017 (inactive)	0.082 (inactive)	-0.116 (inactive)	-0.461 (active)	0.003 (inactive)	0.048 (inactive)	0.015 (inactive)	-0.034 (inactive)	0.03 (inactive)	0.168 (inactive)
GTF3C3 (UniProt Q9Y5Q9)	-0.018 (inactive)	-0.147 (inactive)	0.043 (inactive)	-0.007 (inactive)	0.04 (inactive)	-0.001 (inactive)	0.065 (inactive)	-0.006 (inactive)	0.02 (inactive)	-0.006 (inactive)	-0.043 (inactive)	-0.051 (inactive)	-0.093 (inactive)	-0.108 (inactive)	0.017 (inactive)	-0.037 (inactive)	0.009 (inactive)	0.012 (inactive)	-0.045 (inactive)	0.084 (inactive)
HADH isoform 2 (UniProt Q16836)	0.048 (inactive)	0.003 (inactive)	-0.024 (inactive)	0.061 (inactive)	0.09 (inactive)	-0.048 (inactive)	0.03 (inactive)	0.021 (inactive)	-0.002 (inactive)	0.042 (inactive)	-0.011 (inactive)	0.04 (inactive)	0.031 (inactive)	0.057 (inactive)	-0.044 (inactive)	-0.05 (inactive)	0.053 (inactive)	-0.055 (inactive)	0.045 (inactive)	-0.055 (inactive)
HERC2 (UniProt O95714)	-0.075 (inactive)	-0.316 (active)	-0.109 (inactive)	-0.085 (inactive)	-0.077 (inactive)	0.027 (inactive)	0.111 (inactive)	-0.007 (inactive)	0.005 (inactive)	0.004 (inactive)	-0.001 (inactive)	-0.007 (inactive)	-0.055 (inactive)	-0.041 (inactive)	0.023 (inactive)	-0.007 (inactive)	0.022 (inactive)	0.058 (inactive)	-0.15 (inactive)	0.153 (inactive)
IMPDH1 isoform 6 (UniProt P20839)	-0.009 (inactive)	-0.226 (active)	0.002 (inactive)	-0.002 (inactive)	0.018 (inactive)	-0.001 (inactive)	-0.478 (active)	0.004 (inactive)	-0.002 (inactive)	0.005 (inactive)	-0.001 (inactive)	0.01 (inactive)	-0.021 (inactive)	-0.061 (inactive)	-0.013 (inactive)	0.046 (inactive)	0.014 (inactive)	0.033 (inactive)	-0.037 (inactive)	0.064 (inactive)
KHK isoform 2 (UniProt P50053)	0.058 (inactive)	-0.001 (inactive)	-0.057 (inactive)	-0.038 (inactive)	-0.068 (inactive)	0.03 (inactive)	-0.02 (inactive)	0.008 (inactive)	0.083 (inactive)	-0.038 (inactive)	-0.066 (inactive)	-0.015 (inactive)	-0.032 (inactive)	0.248 (active)	0 (inactive)	-0.058 (inactive)	0.018 (inactive)	0.031 (inactive)	0.001 (inactive)	-0.163 (inactive)
ISY1 isoform 1 (UniProt Q9ULR0)	-0.05 (inactive)	-0.03 (inactive)	0.013 (inactive)	0.082 (inactive)	0.366 (active)	-0.03 (inactive)	-0.149 (inactive)	-0.012 (inactive)	0.016 (inactive)	0.075 (inactive)	-0.033 (inactive)	0.011 (inactive)	0.01 (inactive)	-0.022 (inactive)	0.019 (inactive)	0.078 (inactive)	-0.035 (inactive)	0.016 (inactive)	-0.013 (inactive)	0.016 (inactive)
KBTBD2 (UniProt Q8IY47)	-0.073 (inactive)	0.167 (inactive)	-0.009 (inactive)	-0.013 (inactive)	-0.036 (inactive)	0.018 (inactive)	-0.362 (active)	-0.053 (inactive)	-0.01 (inactive)	0.028 (inactive)	-0.036 (inactive)	-0.019 (inactive)	-0.073 (inactive)	-0.139 (inactive)	-0.01 (inactive)	0.124 (inactive)	-0.056 (inactive)	-0.005 (inactive)	-0.07 (inactive)	0.138 (inactive)
GLB1 (UniProt P16278)	-0.042 (inactive)	-0.032 (inactive)	0.005 (inactive)	0.006 (inactive)	0.055 (inactive)	-0.036 (inactive)	0.327 (active)	0.022 (inactive)	0.007 (inactive)	-0.015 (inactive)	-0.02 (inactive)	0.001 (inactive)	-0.003 (inactive)	-0.017 (inactive)	0.004 (inactive)	0.012 (inactive)	-0.084 (inactive)	0.016 (inactive)	-0.03 (inactive)	0.008 (inactive)
IRF2BPL (UniProt Q9H1B7)	-0.076 (inactive)	-0.047 (inactive)	0.01 (inactive)	-0.007 (inactive)	0.048 (inactive)	-0.017 (inactive)	-0.06 (inactive)	-0.031 (inactive)	-0.013 (inactive)	-0.05 (inactive)	0.017 (inactive)	0.024 (inactive)	-0.006 (inactive)	-0.216 (inactive)	0.006 (inactive)	0.07 (inactive)	-0.005 (inactive)	-0.004 (inactive)	-0.015 (inactive)	0.075 (inactive)
HNRNPAB isoform 3 (UniProt Q99729)	-0.018 (inactive)	0.021 (inactive)	-0.018 (inactive)	0.017 (inactive)	0.043 (inactive)	-0.012 (inactive)	-0.016 (inactive)	-0.035 (inactive)	0 (inactive)	0.03 (inactive)	0.007 (inactive)	0.01 (inactive)	0.04 (inactive)	-0.068 (inactive)	-0.009 (inactive)	0.019 (inactive)	-0.02 (inactive)	-0.058 (inactive)	-0.002 (inactive)	0.033 (inactive)
HK1 isoform 2 (UniProt P19367)	-0.001 (inactive)	-0.038 (inactive)	-0.009 (inactive)	0.001 (inactive)	-0.011 (inactive)	0.003 (inactive)	0.004 (inactive)	0.017 (inactive)	-0.007 (inactive)	-0.011 (inactive)	0 (inactive)	-0.009 (inactive)	-0.023 (inactive)	-0.026 (inactive)	-0.033 (inactive)	-0.051 (inactive)	0.038 (inactive)	0.039 (inactive)	-0.023 (inactive)	0.029 (inactive)
GTPBP2 (UniProt Q9BX10)	-0.001 (inactive)	-0.045 (inactive)	0.039 (inactive)	0.018 (inactive)	-0.037 (inactive)	0.002 (inactive)	0.079 (inactive)	0.034 (inactive)	-0.07 (inactive)	0.058 (inactive)	0.064 (inactive)	-0.056 (inactive)	-0.052 (inactive)	0.021 (inactive)	0.043 (inactive)	-0.098 (inactive)	-0.048 (inactive)	0.027 (inactive)	-0.038 (inactive)	0.009 (inactive)
ILK (UniProt Q13418)	0.002 (inactive)	-0.084 (inactive)	-0.002 (inactive)	-0.026 (inactive)	-0.061 (inactive)	-0.032 (inactive)	0.038 (inactive)	0.007 (inactive)	-0.04 (inactive)	0.013 (inactive)	0.01 (inactive)	-0.005 (inactive)	-0.038 (inactive)	0.01 (inactive)	-0.036 (inactive)	-0.015 (inactive)	0.005 (inactive)	0.004 (inactive)	-0.002 (inactive)	0.007 (inactive)
HAUS6 (UniProt Q7Z4H7)	-0.043 (inactive)	-0.084 (inactive)	0.008 (inactive)	0.031 (inactive)	-0.004 (inactive)	0.031 (inactive)	-0.025 (inactive)	0.03 (inactive)	0.019 (inactive)	0.017 (inactive)	0.001 (inactive)	-0.028 (inactive)	-0.029 (inactive)	-0.054 (inactive)	0.006 (inactive)	-0.041 (inactive)	0.046 (inactive)	-0.009 (inactive)	0.051 (inactive)	0.104 (inactive)
